PubChem BioAssay (NCI)
About 83,000 compounds went through this panel and 20% of them were active in at least one assay; those are over-represented in the sample as a whole.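 Growth was measured after 48 h exposure to one concentration of compound in 96-well plates. Values under 10 count as active.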 Calls of active or inactive are those of the source.

Test system: HOP-62 NSCLC
Experiment: NCI-60 one-dose screen, 48 h (100 = growth as untreated, 0 = no growth, -100 = all killed)
Settings: 10 µM

| SMILES | growth |
| --- | --- |
| O=C(NO)c1ccc(Cn2ccc3c(Nc4ccccc4)ncnc32)cc1 | 14.4% (inactive) |
| N#Cc1ccc(-c2nn(-c3ccc(C(=O)O)cc3)cc2CNc2cccc(Br)c2)cc1 | 42% (inactive) |
| O=C(c1ccc(Cl)cc1)C1[C@H](c2ccccc2Br)[C@@H](c2ccccc2)NC12C(=O)Nc1ccccc12 (some centres not stated) | 43.6% (inactive) |
| CC1(C)CC[C@]2(C(=O)Nc3ccccc3)CC[C@]3(C)C(=CC[C@@H]4[C@@]5(C)CC[C@H](N)C(C)(C)[C@@H]5CC[C@]43C)[C@H]2C1 | 103% (inactive) |
| CC(=C(c1ccc(OCCCN(C)C)cc1)c1ccc(OCCCN(C)C)cc1)c1ccccc1 | -90.5% (active) |
| Cc1ccc(/C=C/C(=O)c2ccc(S(=O)(=O)NCCNc3nc(Nc4ccc(F)cc4)nc(N(C)C)n3)cc2)cc1 | 56.2% (inactive) |
| COc1ccc(C(=O)Nc2sc3c(c2C#N)CCC(=O)C3)cc1C(F)(F)F | -9.95% (active) |
| COc1ccc2nc(Cl)c(-c3cc(-c4ccccc4)nc(=S)[nH]3)cc2c1 | 75.7% (inactive) |
| Cc1ccc(-c2cc(C(=O)N=Nc3c(O)[nH]c4ccccc34)c3ccccc3n2)cc1 | 66.2% (inactive) |
| C#Cc1ccc(S(=O)(=O)Nc2cccc(-c3csc(NC(C)=O)n3)c2)cc1 | 84.6% (inactive) |
| CC(C)C1=C[C@@]23CC[C@@H]4[C@](C)(CCC[C@]4(C)C(=O)NCc4ccccc4)[C@H]2C[C@@H]1[C@H]1C(=O)CCC(=O)[C@H]13 | 94.4% (inactive) |
| COc1ccc(C(=O)NC(=S)N2CCN(c3ncnc4c3cnn4-c3ccccc3)CC2)cc1 | 31.9% (inactive) |
| C[C@H]1[C@H](C)CC[C@]2(COC(=O)CCC(=O)NCC#CCN3CCNCC3)CC[C@]3(C)C(=CC[C@@H]4[C@@]5(C)CCCNC(C)(C)[C@@H]5CC[C@]43C)[C@H]12 | 60.8% (inactive) |
| CC[C@@]1(O)C(=O)OCc2c1cc1n(c2=O)Cc2c-1nc1cc(F)c(C)c3c1c2[C@@H](N)CC3 | -31.7% (active) |
| Cc1cccc2cc(-c3cc(-c4ccccc4)nc(=S)[nH]3)c(Cl)nc12 | 97.4% (inactive) |
| Cc1ccc(CNC(=O)Cc2ccc3c(c2)CN(C2CCC(=O)NC2=O)C3=O)cc1 (configuration not stated) | -10.2% (active) |
| CONC[C@]1(C)C=C2C(=O)[C@](C)(O)C3(CC3)C(C)=C2[C@H]1O | -21.7% (active) |
| CC1(C)CC[C@]2(C(=O)N3CCOCC3)CC[C@]3(C)C(=CC[C@@H]4[C@@]5(C)CC[C@H](NCO)C(C)(C)[C@@H]5CC[C@]43C)[C@H]2C1 | -73.8% (active) |
| NS(=O)(=O)c1ccc(N=Nc2c(O)n(CC(=O)Nc3ccccc3Br)c3ccccc23)cc1 | 37.6% (inactive) |

| SMILES | growth |
| --- | --- |
| CNC(=O)c1cccc(N2CCc3c2ccc(NC(=O)Nc2ccc(N4CCN(C)CC4)c(C(F)(F)F)c2)c3F)c1 | -80% (active) |
| O=C(NCCCCC(c1ccc(F)cc1)c1ccc(F)cc1)NCCCc1cccnc1 | 56.2% (inactive) |
| CC(=O)Nc1ccc(-c2cn(-c3cccc(C(=O)Nc4ccc(Cl)c(C(F)(F)F)c4)c3)nn2)cn1 | -60.2% (active) |
| CCCS(=O)(=O)c1oc(-c2ccc(F)cc2)nc1S(=O)(=O)c1ccc(F)cc1 | 84% (inactive) |
| O=C(Cn1nc(-c2ccccc2)ccc1=O)NN1C(=O)c2ccccc2C1=O | 102% (inactive) |
| CC(=O)NCC1=C(C)C=C2C(=O)[C@](C)(O)C3(CC3)C(C)=C21 | -54.4% (active) |
| CCN1CCN(Cc2ccc(C(=O)Nc3cccc(-c4cn(-c5ccc6oc(=O)ccc6c5)nn4)c3)cc2C(F)(F)F)CC1 | -99.5% (active) |
| CCOP(=O)(OCC)O[C@H]1CCC(=O)[C@@H]2[C@H]1[C@H]1C[C@@H]3[C@@]4(C)CCCC(C)(C(=O)OC)[C@@H]4CC[C@@]23C=C1C(C)C (some centres not stated) | 76.8% (inactive) |
| O=C1Nc2ccc(F)cc2/C1=C/c1cccc(OCc2ccccn2)c1 | 78.9% (inactive) |
| CC1=N/C(=C\c2ccc(N(C)C)cc2)C(=O)N1CCc1ccc(S(N)(=O)=O)cc1 | 84.4% (inactive) |
| O=C(Nc1ccc(I)cc1F)c1cc(-c2ccc(F)cc2F)ccc1O | -10.6% (active) |
| C/C(=N\NC(N)=S)c1ccc(Nc2nc(SC(C)C)nc(-c3ccccc3)c2C#N)cc1 | 34.4% (inactive) |
| COc1ccc2c(c1)N=C(C(=O)O)/C2=C/c1sc(Nc2ccc(O)cc2)nc1O | 80.9% (inactive) |
| COc1cc(-c2nc3cc(Cl)c(Cl)cc3[nH]2)ccc1OCc1nnc(-c2ccc(Br)cc2)o1 | -28.1% (active) |
| Cc1ccc(NC(=O)c2ccc(-n3c(=O)[nH]c4ccccc4c3=O)cc2)cc1 | 82% (inactive) |
| CC(=C(c1ccc(OCCN2CCCCC2)cc1)c1ccc(OCCN2CCCCC2)cc1)c1ccccc1 | 10.4% (inactive) |
| CCCCCc1ccc(S(=O)(=O)N(C(C)=O)c2cc(-c3csc(N(C)C(C)=O)n3)ccc2N2CCN(C)CC2)cc1 | 51.6% (inactive) |
| COc1cc2c3c(n(CCCNC(C)C)c(=O)c2cc1OC)-c1nc2c(cc1C3=O)OCO2 | 5.84% (active) |
